Bioassay records deposited in PubChem BioAssay by The Scripps Research Institute Molecular Screening Center.
TTR transcr act = increases transthyretin transcription | activation, % at 16.7 µM | 92,000 compounds, 1.3% hits | SH-SY5Y TTR promoter Gaussia luciferase, luminescence; 100% = recombinant luciferase protein wells;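 active means activation above the mean of all tested compounds plus 3 SD, cut at about 9.5% in these data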;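 further: cells exposed to compounds for one day before reading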
TTR inh HuH7 = decreases TTR transcription in HuH7 cells in activator counter-screen; shares compounds with TTR transcr act; HuH7 TTR promoter-Gaussia luciferase reporter, luminescence; inhibition, % at 16.7 µM; 1,100 compounds, 4% hits; AID 1117279;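 active means average inhibition above the solvent-only control wells' mean plus 3 SD, cut at about 15% in these data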;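 further: inhibitors lower well luminescence so higher value means more inhibition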
TTR up confirm = human TTR transcription activation, confirmation | shares compounds with TTR transcr act | SHSY5Y TTR promoter Gaussia luciferase, luminescence; 100% = purified Lucia enzyme wells, no cells | activation, % at 16.7 µM | 1,100 tested, under 10 active | AID 1117280;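 active means mean activation above a set limit taken from the earlier primary screen, cut at about 11% in these data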
A number is an active result; i = inactive. Shown is part of a subset that was picked to be rich in hits.

SMILES	TTR transcr act	others
Nc1ccn([C@@H]2O[C@H](C(=O)N3CCN(c4ccc(Cl)cn4)CC3)[C@@H](O)[C@H]2O)c(=O)n1	i
CC(=NCCc1ccccc1)C1=C(O)COC1=O	13	TTR inh HuH7=i;TTR up confirm=i
CCn1c(=O)n(CC)c2cc(N3CCCC3)c(NC(=O)c3c(F)cccc3F)cc21	i
CC(C)COc1ccc(CNC(=S)N/N=C/c2ccc([N+](=O)[O-])cc2)cc1	11.4	TTR inh HuH7=i;TTR up confirm=i
COc1cccc(NC(=O)C(=O)N/N=C/c2ccc3c(c2)OCO3)c1	i
CN(C)C(=O)CCc1ccc2c3c([nH]c2c1)[C@]1(C)[C@@H](C(=O)N2CCCCC2)C[C@H](CC(=O)NCc2cccc(C(F)(F)F)c2)C(=O)N1CC3	i
Cc1ccc(S(=O)(=O)N(C)c2ccc(C(=O)N3CCC(C(N)=O)CC3)cc2)cc1	i
COc1ccc(C(=O)N(C)[C@H]2C[C@H]3c4[nH]c5ccccc5c4CCN3C[C@H]2[C@H](C)O)cc1	i
Nc1cnn(Cc2ccc(F)cc2)c1	i
CSc1ncnc2c1ncn2CCCNC1CCN(Cc2ccccc2)CC1	i
COc1cc(C(=S)N2CCCC2)ccc1O	i
Cc1ccsc1C(=O)OCC(=O)Nc1cccc(S(=O)(=O)N2CCOCC2)c1	i
CCN1C(=O)[C@@H]2[C@@H](c3ccc(SC4CCCCC4)cc3)N3CCC[C@@]3(C(=O)OC)[C@@H]2C1=O	11	TTR inh HuH7=i;TTR up confirm=i
O=C1c2ccccc2C(=O)N1c1nccs1	i
Cn1c2ccccc2c2ncn(Cc3ccco3)c(=O)c21	i
COC(=O)c1ccccc1NC(=O)c1sc(=S)n(C)c1N	i
CCN1C(=O)[C@@H]2[C@@H](c3ccc(-c4ccc(C(C)=O)cc4)cc3)N3CCCC[C@@]3(C(=O)OC)[C@@H]2C1=O	12	TTR inh HuH7=i;TTR up confirm=i
Cn1cccc1/C=N/n1c(-c2ccc(Cl)cc2)n[nH]c1=S	i
C/C(CC(=O)Nc1ccc(Cl)cc1C(F)(F)F)=N\NC(=O)c1cccs1	i
CCOc1c(C=C(C#N)C#N)c2ccccc2n1CC	i
Cc1nn(CC(=O)NCc2ccccc2F)c(C)c1[N+](=O)[O-]	i
Cc1c(N(C)S(=O)(=O)c2cc(C(=O)N3CCCC3)ccc2Cl)c(=O)n(-c2ccccc2)n1C	13	TTR inh HuH7=i;TTR up confirm=i
COc1ccc(OC)c(N/C=C2/CCCCC2=O)c1	11	TTR inh HuH7=i;TTR up confirm=i
CCC(=O)Nc1cnc(NC(=O)c2cccc(F)c2)cc1C	i
C/C(=N\Nc1cc(C)nc(-c2ccccc2)n1)c1cccc([N+](=O)[O-])c1	i
SMILES	TTR transcr act	others
Cc1cc(C(=O)NNC(=O)Nc2ccc(Cl)cc2)no1	i
O=C(c1ccc(NC(=O)C2(c3ccccc3)CCOCC2)cc1)N1CCOCC1	24
COC(=O)c1ccc(C23CC4(C2)[C@H](CN(Cc2ccc(-c5ccccc5)cc2)[C@@H]4c2ccccc2)C3c2ccccc2)cc1 (stereo partly drawn)	i
O=C(Cn1c(-c2ccco2)nc2ccccc21)N1CCCCC1	i
COc1ccc(CCC(=O)OCC(=O)Nc2sccc2C(N)=O)cc1	i
O=S(=O)(NCc1cc(-c2ccccc2)no1)c1ccc(Cl)cc1	i
COc1ccc(SCCc2nnc(-c3ccccc3)o2)cc1	i
CC(c1ccccc1)N1C(=O)c2cccnc2C1=O (stereo not drawn)	i
CCC(=O)Nc1cc(Cl)ccc1N1CCN(C(=O)CC)CC1	12	TTR inh HuH7=i;TTR up confirm=i
CC1C(=O)N(Cc2cn(CCC3OCCO3)nn2)CCS(=O)(=O)N1Cc1ccc(-c2ccc(F)cc2)cc1 (stereo not drawn)	i
CC(CC(=O)O)CC(=O)Nc1ccc(S(N)(=O)=O)cc1 (stereo not drawn)	i
COc1ccc(-n2c(SCC(=O)Nc3nccs3)nc3c(c2=O)SCC3)cc1	i
COCCN(C(=O)CSc1nnc2cc(C)c3ccccc3n12)c1c(N)n(Cc2ccccc2)c(=O)[nH]c1=O	i
Cc1cc(C)nc(SCC(=O)Nc2ccnc3ccccc23)n1	i
O=C(COc1ccc(F)cc1)N1CCc2ccccc2C1	i
CC(C)(Cc1nc2ccccc2[nH]1)C(=O)O	i
O=c1ccncn1C1OC(CO)C(O)C1O (stereo not drawn)	13	TTR inh HuH7=i;TTR up confirm=i
Cc1ccc(S(=O)(=O)c2c(C)cc(C)nc2Oc2cccc(C)c2C)cc1	i
COc1ccccc1CNC(=O)N1CCN(S(=O)(=O)c2ccc(Cl)cc2)CC1	38	TTR inh HuH7=i;TTR up confirm=i
CCc1ccn2cc(-c3cc(-c4ccccc4)no3)nc2c1	i
CC(OC(=O)Nc1cccc(Cl)c1)C(=O)OC1CCCCC1 (stereo not drawn)	i
COc1ccc(-c2nnc(SCC(=O)NCc3cccs3)n2C(C)C)cc1	11.4	TTR inh HuH7=i;TTR up confirm=i
Cc1ccc(NC(=O)CSC2=NN3CCCC(=O)N=C3S2)c(C)c1	i
Cc1ccc(C(=O)NNC(=O)C2CCN(Cc3ccccc3)CC2)cc1	i
COc1ccc(/C=C(\C#N)C(=O)OCC(=O)NC(C)c2ccccc2)cc1 (stereo not drawn)	17.5	TTR inh HuH7=i;TTR up confirm=i
SMILES	TTR transcr act	others
C=CCc1ccc(OCCn2cccc2C=O)c(OC)c1	i
CCCCn1nc2cc(C(=O)NCc3cc(C(F)(F)F)cc(C(F)(F)F)c3)ccc2c1OCC	i
CCN(C[C@H]1N[C@@](Cc2ccccc2)(C(=O)OC)[C@H]2C(=O)N(Cc3ccccc3)C(=O)[C@@H]12)C(=O)COC	i
CC1=C(C(=O)OCc2ccccc2)C(c2ccccc2Cl)NC(=O)N1C (stereo not drawn)	i
C(=C\c1sc(Nc2ccccc2)n[n+]1-c1ccccc1)/c1ccccc1	i
Cc1nc(NCC2CCCO2)c2oc3ccccc3c2n1 (stereo not drawn)	i
O=C1N[C@@H](Cc2c[nH]c3ccccc23)COC(=O)[C@@H](Cc2ccc(F)cc2)C/C=C\C[C@H]1CC(=O)N(CCO)Cc1ccccc1	i
O=C(C[C@H]1C[C@@H]2c3cc(NC(=O)c4ccc5c(c4)OCO5)ccc3O[C@@H]2[C@H](CO)O1)NCc1cc(F)ccc1F	17.1	TTR inh HuH7=i;TTR up confirm=i
C=CCNC(=S)Nc1cc(C)ccn1	i
Cc1ccc(C)c(NC(=O)c2ccccc2Sc2ccc([N+](=O)[O-])cc2Cl)c1	i
Cc1ccc(NC(=O)N(Cc2cccs2)Cc2cc3cc4c(cc3[nH]c2=O)OCO4)cc1	i
Cn1c(CNC(=O)c2cccs2)n[nH]c1=S	i
COc1cc2cc(CN(CCO)C(=O)c3cccs3)c(=O)[nH]c2cc1OC	33	TTR inh HuH7=i;TTR up confirm=i
COC(=O)C(CC(C)C)NC(=O)/C=C/c1ccccc1Cl (stereo not drawn)	i
CCC(C)N=Cc1c(Nc2ccccc2)nc2c(C)cccn2c1=O (stereo not drawn)	i
CCC(C)(C)n1nnnc1C(c1ccc(C)cc1)N1CCN(C(=O)c2ccco2)CC1 (stereo not drawn)	i
